Consider twelve compounds from PubChem BioAssay (EPA / NIEHS).

Each structure is given as a SMILES string. Results filed as inconclusive are left out. Some compounds were tested as several samples or in several runs, with calls that do not always agree. Calls of active or inactive are those of the source. The calls were made as follows, unless noted: active = hit-call score of the fitted dose curve at least 0.9, where 1 is the maximum; inconclusive = response in the unintended direction; inactive = score below 0.9.

The target in assay [1] is Estrogen receptor (Homo sapiens) (UniProt P03372). As to the kind of experiment: OT_ERa_GFPERaERE_0480: Odyssey Thera (OT) 8-hour HeLa Transcription Induction Assay for Estrogen Receptor (AID 2283381; active = hit-call score of the fitted dose curve at least 0.9, where 1 is the maximum; inactive = score below 0.9). The gist of the method:
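Human cervical HeLa cells were treated for 8 hours, after which ERE-driven GFP induction was measured by fluorescence microscopy; increases over DMSO baseline defined activity.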

For assay [2] the target is unchanged. As to the kind of experiment: OT_ERa_GFPERaERE_0120: Odyssey Thera (OT) 2-hour HeLa Transcription Induction Assay for Estrogen Receptor (AID 2283382). The gist of the method: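 Cells (human cervical HeLa) receive compound, incubate 2 hours, then are imaged for fluorescent reporter induction. Images are quantified by high content analysis, and activity is fitted as gain of signal against DMSO.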

The target of assay [3] is Retinoic acid receptor RXR-alpha (Homo sapiens) (UniProt P19793). Put plainly: OT_NURR1_NURR1RXRa_0480: Odyssey Thera (OT) 8-hour HEK293T Protein Complementation Assay for Nurr1/retinoid X receptor (RXR) (AID 2283385). An outline of the steps: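 Interaction of bait and prey reconstitutes a functional reporter, whose fluorescence was measured in HEK293T cells dosed with compound for 8 hours. Signal gain relative to DMSO defined the single endpoint.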

The target is the same in assay [4]. Put plainly: OT_NURR1_NURR1RXRa_1440: Odyssey Thera (OT) 24-hour HEK293T Protein Complementation Assay for Nurr1/retinoid X receptor (RXR) (AID 2283386). An outline of the steps: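 Steps: fragment-tagged Nurr1 and RXRα expressed in HEK293T; compounds added; after 24 h, complemented reporter quantified by fluorescence intensity; signal increase over DMSO fitted as the single endpoint.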

Assay [5] deals with Peroxisome proliferator-activated receptor gamma (Homo sapiens) (UniProt P37231). Put plainly: OT_PPARg_PPARgSRC1_0480: Odyssey Thera (OT) 8-hour Protein-Complementation Assay for Peroxisome Proliferator-activated Receptor Gamma / SRC-1 Co-activator (AID 2283387). The gist of the method:
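Read-out: 488 nm N/C fluorescence ratio from complemented Venus YFP fragments, ≥350 cells per image, gain-of-signal fitted against DMSO baseline. Fusions of PPARg/SRC-1 with IFP1/IFP2 expressed transiently in HEK293T; compounds applied 8 h.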

Assay [6] shares this target. Put plainly: OT_PPARg_PPARgSRC1_1440: Odyssey Thera (OT) 24-hour Protein-Complementation Assay for Peroxisome Proliferator-activated Receptor Gamma/ SRC-1 Co-activator (AID 2283388). The gist of the method:
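HEK293T transiently transfected with PPARg/SRC-1 split-Venus YFP fusions 48 h before dosing, then treated 24 h at 37C. Fixed cells imaged; nuclear/cytoplasmic 488 nm fluorescence ratio, gain of signal versus DMSO.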

Assay [7] in a line: CEETOX_H295R_11DCORT: CeeTox H295R High-throughput Steroidogenesis Assay for 11-Deoxycortisol (11DCORT) (AID 2283432; active = hit-call score of the fitted dose curve at least 0.9, where 1 is the maximum; inactive = score below 0.9;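 as to AC50: human adrenal H295R cells prestimulated with 10 µM forskolin for 48 h; 11-deoxycortisol secreted into the medium measured by LC-MS/MS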). The note with it: actives raise or lower the signal. The gist of the method: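 H295R cells; 10 uM forskolin prestim 48 h; compound in 0.1% DMSO 48 h; media extracted with MTBE; 11-deoxycortisol by LC-MS/MS, 7-point standard curve; gain/loss vs DMSO baseline; viability by MTT in same wells.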

The nature of assay [8]: CEETOX_H295R_OHPREG: CeeTox H295R High-throughput Steroidogenesis Assay for OH-Pregnenolone (OHPREG) (AID 2283434; active = hit-call score of the fitted dose curve at least 0.9, where 1 is the maximum; inactive = score below 0.9). Particulars: actives raise or lower the signal. An outline of the steps: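 Readout: HPLC-MS/MS of 17alpha-hydroxypregnenolone in medium after 48 h chemical exposure of H295R cells pretreated with forskolin. Values fitted bidirectionally relative to DMSO; chemicals reducing viability to 20–70% were retested after 10-fold dilution.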

A short description of assay [9]: CEETOX_H295R_OHPROG: CeeTox H295R High-throughput Steroidogenesis Assay for OH-Progesterone (OHPROG) (AID 2283435; active = hit-call score of the fitted dose curve at least 0.9, where 1 is the maximum; inactive = score below 0.9;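 as to AC50: human adrenal H295R cells primed 48 h with 10 µM forskolin; 17alpha-hydroxyprogesterone secreted into medium measured by HPLC-MS/MS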). Particulars: actives raise or lower the signal. An outline of the steps: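 Steps: seed H295R cells and adhere overnight; stimulate with 10 uM forskolin for 48 h; replace with chemical-containing medium (0.1% DMSO) for 48 h; extract medium with MTBE; quantify 17alpha-hydroxyprogesterone by reverse-phase C18 HPLC-MS/MS against a 7-point curve.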

Assay [10] in a line: CEETOX_H295R_ANDR: CeeTox H295R High-throughput Steroidogenesis Assay for Androstenedione (ANDR) (AID 2283436; active = hit-call score of the fitted dose curve at least 0.9, where 1 is the maximum; inactive = score below 0.9;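 also: human H295R adrenal cells exposed for 48 h with androstenedione measured in medium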). Particulars: actives raise or lower the signal. An outline of the steps: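 Steroidogenesis in H295R adrenal cells after 48 h dosing; androstenedione quantified by LC-MS/MS, with DMSO as negative control and baseline for bidirectional curve fitting.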
Assay [11] is described as follows: CEETOX_H295R_CORTIC: CeeTox H295R High-throughput Steroidogenesis Assay for Corticosterone (CORTIC) (AID 2283437; active = hit-call score of the fitted dose curve at least 0.9, where 1 is the maximum; inactive = score below 0.9;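 also: corticosterone secreted into medium quantified by mass spectrometry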;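 as to AC50: human H295R adrenal cells prestimulated with forskolin before chemical exposure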). Particulars: actives raise or lower the signal. The gist of the method: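 Steps: seed H295R, adhere overnight; 10 uM forskolin 48 h; replace with chemical (0.1% DMSO) 48 h; extract medium with MTBE; quantify corticosterone by HPLC-MS/MS; score bidirectionally vs DMSO.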

Assay [12] is described as follows: CEETOX_H295R_CORTISOL: CeeTox H295R High-throughput Steroidogenesis Assay for Cortisol (AID 2283438; active = hit-call score of the fitted dose curve at least 0.9, where 1 is the maximum; inactive = score below 0.9;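 also: cortisol secreted into medium quantified by LC-MS/MS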). The note with it: actives raise or lower the signal. The gist of the method:
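Cortisol synthesis by H295R cells is measured 48 h after chemical dosing, following a 48 h stimulation with 10 uM forskolin. Hormone is extracted and quantified by HPLC-MS/MS, and activity is fitted bidirectionally against the DMSO control.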

Assay [13] in a line: CEETOX_H295R_DOC: CeeTox H295R High-throughput Steroidogenesis Assay for DOC (AID 2283439; active = hit-call score of the fitted dose curve at least 0.9, where 1 is the maximum; inactive = score below 0.9). Particulars: actives raise or lower the signal. An outline of the steps: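 Steps: seed H295R, adhere overnight; 10 uM forskolin 48 h; replace with chemical medium (0.1% DMSO) 48 h; collect medium, MTBE extraction, HPLC-MS/MS for DOC. Viability then checked by MTT; cytotoxic chemicals diluted until viability ≥70%.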

In assay [14] the target is Bile acid receptor (Homo sapiens) (UniProt Q96RI1). Put plainly: OT_FXR_FXRSRC1_0480: Odyssey Thera (OT) 8-hour HEK293T Protein-Complementation Assay for Farnesoid X receptor/SRC-1 Co-activator (AID 2283383). The gist of the method:
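PCA, HEK293T, 8 h compound exposure; FXR–SRC-1 binding reconstitutes split reporter; fluorescence intensity; positive-direction fit vs DMSO.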

Assay [15] has as its target Estrogen receptor beta (Homo sapiens) (UniProt Q92731). As to the kind of experiment: OT_ER_ERbERb_1440: Odyssey Thera (OT) 24-hour HEK293T Protein-Complementation Assay for Estrogen Receptor-beta/-beta Homodimer (AID 2283380).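 Also: fluorescence gain from ER beta LBD homodimer complementation read by laser scanning cytometry; scored as signal increase over DMSO baseline for both agonists and antagonists.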 The gist of the method:
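HEK293T cells stably expressing human ER-beta LBD (aa 310-547) PCA homodimer pair, dosed 24 h; formaldehyde-fixed, Draq5-stained. Readout: increase in nuclear (agonist) or nuclear plus cytoplasmic (antagonist) fluorescence intensity versus DMSO, gain-of-signal fitting.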

For assay [16], the target named is Bile acid receptor (Homo sapiens) (UniProt Q96RI1). Put plainly: OT_FXR_FXRSRC1_1440: Odyssey Thera (OT) 24-hour HEK293T Protein-Complementation Assay for Farnesoid X receptor/SRC-1 Co-activator (AID 2283384). An outline of the steps:
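Measures ligand-driven FXR–SRC-1 co-activator recruitment in HEK293T via fragment complementation, fluorescence intensity at 24 h. DMSO served as negative control and baseline for gain-of-signal fitting.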

Estrogen receptor (Homo sapiens), sequence (P03372 whole entry, looked up): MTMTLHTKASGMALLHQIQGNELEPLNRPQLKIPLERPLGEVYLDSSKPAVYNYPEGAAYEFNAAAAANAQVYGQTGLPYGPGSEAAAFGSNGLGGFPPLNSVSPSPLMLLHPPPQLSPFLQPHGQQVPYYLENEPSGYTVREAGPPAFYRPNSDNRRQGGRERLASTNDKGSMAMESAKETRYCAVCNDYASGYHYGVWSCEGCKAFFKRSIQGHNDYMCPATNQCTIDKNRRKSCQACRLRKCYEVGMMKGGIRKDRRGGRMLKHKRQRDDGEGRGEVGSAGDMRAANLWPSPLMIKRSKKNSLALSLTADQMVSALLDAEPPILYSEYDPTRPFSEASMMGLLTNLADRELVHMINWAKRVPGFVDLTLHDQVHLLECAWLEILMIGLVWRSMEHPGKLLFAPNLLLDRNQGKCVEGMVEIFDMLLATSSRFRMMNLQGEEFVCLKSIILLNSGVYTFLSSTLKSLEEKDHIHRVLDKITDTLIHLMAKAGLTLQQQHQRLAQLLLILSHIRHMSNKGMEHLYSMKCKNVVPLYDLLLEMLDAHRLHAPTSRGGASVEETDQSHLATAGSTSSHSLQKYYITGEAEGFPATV
Retinoic acid receptor RXR-alpha (Homo sapiens), sequence (P19793 whole entry, looked up): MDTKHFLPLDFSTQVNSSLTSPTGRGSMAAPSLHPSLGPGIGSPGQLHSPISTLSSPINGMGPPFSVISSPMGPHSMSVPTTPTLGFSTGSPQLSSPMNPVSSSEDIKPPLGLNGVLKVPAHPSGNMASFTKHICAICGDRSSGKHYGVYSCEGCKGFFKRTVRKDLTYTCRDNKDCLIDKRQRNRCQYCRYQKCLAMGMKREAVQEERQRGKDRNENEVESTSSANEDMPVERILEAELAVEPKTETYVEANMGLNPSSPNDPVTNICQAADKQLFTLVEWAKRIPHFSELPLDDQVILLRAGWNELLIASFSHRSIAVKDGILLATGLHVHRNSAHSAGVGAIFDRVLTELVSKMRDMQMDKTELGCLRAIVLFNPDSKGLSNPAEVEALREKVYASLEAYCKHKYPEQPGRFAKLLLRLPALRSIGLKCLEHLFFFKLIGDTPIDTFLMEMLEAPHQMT
Bile acid receptor (Homo sapiens), sequence (Q96RI1 whole entry, looked up, the tested form may be a part): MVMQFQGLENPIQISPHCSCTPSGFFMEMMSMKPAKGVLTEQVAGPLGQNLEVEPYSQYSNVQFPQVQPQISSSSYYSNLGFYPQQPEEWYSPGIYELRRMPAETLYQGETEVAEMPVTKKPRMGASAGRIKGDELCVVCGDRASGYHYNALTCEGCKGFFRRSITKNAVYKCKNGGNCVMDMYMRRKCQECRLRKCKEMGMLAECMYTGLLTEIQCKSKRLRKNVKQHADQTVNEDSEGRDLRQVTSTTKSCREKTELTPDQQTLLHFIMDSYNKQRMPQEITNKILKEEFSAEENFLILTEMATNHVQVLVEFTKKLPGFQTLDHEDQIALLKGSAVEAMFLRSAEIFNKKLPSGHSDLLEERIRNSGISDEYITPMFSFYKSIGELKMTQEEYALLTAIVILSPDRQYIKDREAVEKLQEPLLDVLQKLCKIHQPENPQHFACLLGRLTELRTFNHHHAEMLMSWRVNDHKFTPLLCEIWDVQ
Peroxisome proliferator-activated receptor gamma (Homo sapiens), sequence (P37231 whole entry, looked up, the tested form may be a part): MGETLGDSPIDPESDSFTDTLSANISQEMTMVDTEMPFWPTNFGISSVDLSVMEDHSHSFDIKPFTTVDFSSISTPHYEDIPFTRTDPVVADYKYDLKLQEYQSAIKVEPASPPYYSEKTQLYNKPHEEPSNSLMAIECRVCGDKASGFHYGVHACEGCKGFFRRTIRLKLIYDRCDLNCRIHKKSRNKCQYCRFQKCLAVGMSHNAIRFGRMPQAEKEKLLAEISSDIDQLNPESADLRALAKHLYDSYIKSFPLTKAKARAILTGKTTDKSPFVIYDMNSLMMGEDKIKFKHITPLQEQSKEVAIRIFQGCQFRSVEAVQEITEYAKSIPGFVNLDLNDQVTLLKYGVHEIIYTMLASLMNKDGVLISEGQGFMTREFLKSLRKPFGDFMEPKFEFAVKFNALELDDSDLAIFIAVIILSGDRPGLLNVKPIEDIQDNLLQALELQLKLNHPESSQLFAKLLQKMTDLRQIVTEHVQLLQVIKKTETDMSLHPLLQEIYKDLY
Estrogen receptor beta (Homo sapiens), sequence (Q92731 whole entry, looked up, the tested form may be a part): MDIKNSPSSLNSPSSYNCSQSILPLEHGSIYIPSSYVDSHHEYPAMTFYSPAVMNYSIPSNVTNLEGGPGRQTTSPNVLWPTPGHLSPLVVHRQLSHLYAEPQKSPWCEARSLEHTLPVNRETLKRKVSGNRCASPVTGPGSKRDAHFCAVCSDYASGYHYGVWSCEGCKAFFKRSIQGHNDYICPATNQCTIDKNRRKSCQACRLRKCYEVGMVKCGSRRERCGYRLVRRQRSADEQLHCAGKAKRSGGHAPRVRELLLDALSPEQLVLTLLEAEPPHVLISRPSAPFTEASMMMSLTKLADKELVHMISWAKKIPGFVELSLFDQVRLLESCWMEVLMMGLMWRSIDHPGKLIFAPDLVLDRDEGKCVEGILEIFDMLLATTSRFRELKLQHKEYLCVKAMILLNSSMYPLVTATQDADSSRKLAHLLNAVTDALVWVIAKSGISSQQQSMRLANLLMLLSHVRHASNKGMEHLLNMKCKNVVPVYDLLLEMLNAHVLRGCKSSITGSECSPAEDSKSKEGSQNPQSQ

Usually AC50 stands for the midpoint of the concentration-response curve, whichever way the signal moves. `CSC(=O)c1cccc2nnsc12`: the compound was classed as inactive in [1], in assay [2], in assay [3], in [4], in assay [5] and in assay [6]. For the same compound, the result in assay [7], in assay [10], in assay [12] and in [13] was inactive. For the same compound, the AC50 in assay [8] was 55.6 µM (active); in assay [9], 50 µM (active); in assay [11], 23 µM (active).

As for `OB(O)O`, the result in assay [1], in assay [2], in assay [14], in assay [4], in [5] and in assay [6] was inactive.

With `CCOC(=O)C(C)Oc1ccc(Oc2nc3ccc(Cl)cc3o2)cc1` (stereo not drawn), the result in [15], in [16], in [3], in assay [4], in assay [5] and in [6] was inactive. Further, the AC50 is 35.9 µM (active) in assay [14] and 78.9 µM (active) in assay [3].

On to `CC1(C)C(C=C(Cl)Cl)C1C(=O)OCc1cccc(Oc2ccccc2)c1` (stereo not drawn), for which the compound was called inactive in assay [1], in [2], in [3], in assay [4], in assay [8] and in assay [10]. Besides, the result in assay [11], in assay [12] and in assay [13] was inactive. In addition, the AC50 in assay [7] is 11.3 µM (active); in assay [9], 11.1 µM (active).

As to `CCSC(=O)N(CC(C)C)CC(C)C`, the compound was classed as inactive in [15], in [1], in assay [2], in assay [4], in [5] and in assay [6].

As for `CCCOC(=O)c1ccc(C(=O)OCCC)nc1`, the result in assay [15], in assay [1], in assay [2], in [14], in assay [4] and in [5] was inactive. In [6], the compound was called inactive. The AC50 in assay [16] was 13.2 µM (active).

With `CN(C)C(=O)Nc1ccc(Cl)c(Cl)c1`, the call in [1], in assay [2], in assay [3], in assay [4], in assay [5] and in [6] was inactive. Moreover, the compound was classed as inactive in assay [7], in assay [8], in assay [11], in [12] and in [13]. For the same compound, the concentration at half-maximal activity (AC50) in assay [9] is 42.6 µM (active); in assay [10], 30.8 µM (active).

As to `CCCCOC(=O)C(C)Oc1ccc(Oc2ccc(C(F)(F)F)cn2)cc1` (stereo not drawn), the compound was called inactive in assay [15], in [1], in assay [2], in [14], in assay [16] and in assay [3]. Besides, the outcome in [4], in [5] and in assay [6] was inactive. The AC50 in [3] was 65.1 µM (active).

Consider `CCC(C)OC(=O)N1CCCCC1CCO` (stereo not drawn), for which the compound was classed as inactive in assay [15], in assay [14], in assay [16], in [3], in assay [4] and in assay [5]. For the same compound, in assay [6], the compound was called inactive.

Consider `CCN(CC)C(=O)c1cccc(C)c1`, for which the call in assay [15], in [1], in assay [2], in [14], in assay [3] and in assay [4] was inactive. Further, the compound was called inactive in assay [5] and in [6].

In the case of `CCCCC(CC)CN1C(=O)C2C3C=CC(C3)C2C1=O` (stereo not drawn), the compound was called inactive in assay [15], in [1], in assay [2], in assay [3], in [4] and in assay [5]. For the same compound, the compound was classed as inactive in assay [6], in assay [7], in [8], in [9], in assay [11] and in [12]. The compound was classed as inactive in assay [13].

Consider `CCNc1nc(N)nc(Cl)n1`, for which the call in assay [15], in assay [3], in assay [4], in assay [8] and in [9] was inactive.
